# According to PubChem BioAssay (NCI):
# About 83,000 compounds went through this panel and 20% of them were active in at least one assay; those are over-represented in the sample as a whole.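 Negative percent growth values reflect cell death: -40 means 40% of the cells present at the start died, and -100 means all died.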 The source made the active and inactive calls. Rule for the calls: active = growth percent below 10; inactive = the rest.
# Tested on: ACHN renal
# Assay: NCI-60 one-dose screen, 48 h (100 = growth as untreated, 0 = no growth, -100 = all killed)
# Conditions: 10 µM unless noted
row,SMILES,growth
1,CN(C)Cc1ccccn1,102% (inactive)
2,CCNCC(C)(C)O,110% (inactive)
3,CCOS(=O)(=O)c1ccc([N+](=O)[O-])cc1,103% (inactive)
4,CCCCCCCCCCCCSC1=C(Cl)C(=O)C(OC)=C(OC)C1=O,27.7% (inactive)
5,CN(C(=S)S(=O)(=O)C12CC3CC(CC(C3)C1)C2)c1ccccc1,93.9% (inactive)
6,N#Cc1ccc2nc[nH]c2c1,-68.5% (active)
7,CCCCCC#CC(=O)O,97.1% (inactive)
8,CC(=O)C1C(=O)C(=O)N(c2ccc(Cl)c(Cl)c2)C1=O (configuration not stated),97.8% (inactive)
9,CC(C)OCC(CCl)OC(=O)Nc1ccccc1 (configuration not stated),105% (inactive)
10,COc1ccc(C(=O)/C(=N/Nc2ccccc2)c2ccc(OC)cc2)cc1,96.1% (inactive)
11,Cc1cc(Nc2ccc3c(c2)OCO3)c2cc3c(cc2n1)OCO3,50.9% (inactive)
12,NC(=O)N1CCOCC1,110% (inactive)
13,CC(=O)Nc1ccc(O)c(C)c1,99.4% (inactive)
14,COc1cccc2c1Cc1ccccc1-2,114% (inactive)
15,C=COC(=O)CCOCC(CC)CCCC (configuration not stated),106% (inactive)
16,N#C/C(=C\c1ccc(C#N)cc1)C(=O)c1ccccc1,101% (inactive)
17,Cc1cccc(C)c1NC(=S)/N=C\c1c(O)[nH]c(=O)[nH]c1=O,102% (inactive)
18,COc1ccc(C(=O)C(=O)c2ccccc2)cc1,101% (inactive)
19,O=C1CSc2ccccc2N1,110% (inactive)

row,SMILES,growth
1,Cc1c(Cl)cccc1NC(=S)NC(=O)c1ccccc1,113% (inactive)
2,CC(c1ccccc1)N(C)C (configuration not stated),109% (inactive)
3,CCOC(=O)/C(O)=C(\C=N\C(=S)Nc1ccc(Cl)c(Cl)c1)C(=O)OCC,96.3% (inactive)
4,CCC(=O)C1C(=O)c2ccccc2C1=O,115% (inactive)
5,CCCCCCCCCc1ccc(OC(C)=O)cc1,109% (inactive)
6,Nc1ncnc(Nc2ccc(C(F)(F)F)cc2)n1,98.2% (inactive)
7,CCOP(=O)(OCC)/C(=C\N1C(=O)CC(=O)NC1=S)C(=O)OC,99.5% (inactive)
8,C=CCOc1ccc(Cl)cc1Cl,102% (inactive)
9,NNC(=O)N/N=C1\C(=O)N(c2nccs2)C(=O)C(=O)C1c1nc2ccccc2s1 (configuration not stated),109% (inactive)
10,Cc1cc(Cl)cc(Cc2cc(Cl)cc(C)c2O)c1O,7.14% (active)
11,C=CCN1CCCC1=O,109% (inactive)
12,COc1cc(C(=O)O)c(O)c(C(C)(C)C)c1,109% (inactive)
13,CC(=O)OCC1OC(n2cnc3c(=S)nc(N)[nH]c32)C(OC(C)=O)C1OC(C)=O (configuration not stated),72.1% (inactive)
14,CCC(=O)Oc1ccc2ccccc2c1,98.7% (inactive)
15,CCOC(=O)C(=O)CC(=O)c1ccccc1,94.8% (inactive)
16,Cc1ccc(NCN2C(=O)c3ccccc3C2=O)c(C)n1,117% (inactive)
17,CC(C)c1ncc([N+](=O)[O-])n1C,102% (inactive)
18,O=C(O)c1c[nH]c2ccccc2c1=O,102% (inactive)

# Tested on: CAKI-1 renal
# Assay: as above
# Conditions: 10 µM unless noted
row,SMILES,growth
1,CN(C)Cc1ccccn1,96.8% (inactive)
2,CCNCC(C)(C)O,99.1% (inactive)
3,CCOS(=O)(=O)c1ccc([N+](=O)[O-])cc1,99% (inactive)
4,CCCCCCCCCCCCSC1=C(Cl)C(=O)C(OC)=C(OC)C1=O,70.8% (inactive)
5,CC(=O)C1C(=O)C(=O)N(c2ccc(Cl)c(Cl)c2)C1=O (configuration not stated),93.4% (inactive)
6,CC(C)OCC(CCl)OC(=O)Nc1ccccc1 (configuration not stated),98.2% (inactive)
7,COc1ccc(C(=O)/C(=N/Nc2ccccc2)c2ccc(OC)cc2)cc1,73.9% (inactive)
8,NC(=O)N1CCOCC1,115% (inactive)
9,CC(=O)Nc1ccc(O)c(C)c1,97.5% (inactive)
10,COc1cccc2c1Cc1ccccc1-2,98.3% (inactive)
11,C=COC(=O)CCOCC(CC)CCCC (configuration not stated),96.5% (inactive)
12,COc1ccc(C(=O)C(=O)c2ccccc2)cc1,99.9% (inactive)
13,Cc1c(Cl)cccc1NC(=S)NC(=O)c1ccccc1,79.4% (inactive)
14,CC(c1ccccc1)N(C)C (configuration not stated),96.5% (inactive)
15,Nc1ncnc(Nc2ccc(C(F)(F)F)cc2)n1,93.2% (inactive)
16,CCOP(=O)(OCC)/C(=C\N1C(=O)CC(=O)NC1=S)C(=O)OC,97.4% (inactive)
17,C=CCOc1ccc(Cl)cc1Cl,98% (inactive)
18,Cc1cc(Cl)cc(Cc2cc(Cl)cc(C)c2O)c1O,3.84% (active)
19,C=CCN1CCCC1=O,95.8% (inactive)
20,COc1cc(C(=O)O)c(O)c(C(C)(C)C)c1,102% (inactive)
21,CCC(=O)Oc1ccc2ccccc2c1,91.2% (inactive)
22,CCOC(=O)C(=O)CC(=O)c1ccccc1,95.4% (inactive)
23,Cc1ccc(NCN2C(=O)c3ccccc3C2=O)c(C)n1,105% (inactive)
24,CC(C)c1ncc([N+](=O)[O-])n1C,94.4% (inactive)
25,O=C(O)c1c[nH]c2ccccc2c1=O,100% (inactive)
